Where “and” joins values, the source holds several entries; their conditions need not be identical. Identical values can stand only once. The campaign covered roughly 2,300 compounds. About 1,100 (48%) were called active. The set was probably picked from earlier hits. These entries were drawn from the full list. Unmarked numbers belong to inactive results.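 How the source made its calls: active means inhibition above the mean inhibition of all tested sample wells plus 3 SD (cut at about 10% in these data); inactive means the rest.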

In the test the target is Luciferin 4-monooxygenase (Photinus pyralis) (UniProt P08659). The test can be described thus: native FLuc enzyme inhibition – biochemical, luminescence, triplicate, artefact control for HSP90 inhibitor project, confirmation (AID 1847).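 Further: 0% = DMSO with luciferase and 100% = wells lacking luciferase.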 The note with it: purified native firefly luciferase, at 5.9 µM, active compounds read high.
Chain of Luciferin 4-monooxygenase (Photinus pyralis) (P08659 whole entry, looked up): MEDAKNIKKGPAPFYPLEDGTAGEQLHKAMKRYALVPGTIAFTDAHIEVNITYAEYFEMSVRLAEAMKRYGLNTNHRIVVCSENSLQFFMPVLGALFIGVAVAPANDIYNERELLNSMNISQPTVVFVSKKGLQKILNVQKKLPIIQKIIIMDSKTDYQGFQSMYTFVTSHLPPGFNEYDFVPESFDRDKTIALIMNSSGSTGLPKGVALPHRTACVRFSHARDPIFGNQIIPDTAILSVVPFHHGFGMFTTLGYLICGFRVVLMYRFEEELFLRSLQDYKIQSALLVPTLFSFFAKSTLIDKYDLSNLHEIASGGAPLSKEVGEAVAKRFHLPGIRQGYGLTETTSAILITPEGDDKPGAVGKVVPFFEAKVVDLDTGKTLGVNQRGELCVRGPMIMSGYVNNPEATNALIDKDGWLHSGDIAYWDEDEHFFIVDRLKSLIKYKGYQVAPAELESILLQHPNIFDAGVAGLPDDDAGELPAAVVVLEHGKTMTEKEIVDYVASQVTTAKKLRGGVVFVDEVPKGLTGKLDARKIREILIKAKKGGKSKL
As to `c1c2c(cc3sc(N4CCCCC4)nc13)OCCO2`, the inhibition was 80% (active).

Take `COc1cc(C(=O)NN(CCC#N)C2=NS(=O)(=O)c3ccccc32)cc(OC)c1OC`: the inhibition is -6.77%.

Take `O=C(OC1CCOC1=O)c1ccc(-c2nc3ccccc3s2)s1` (stereo not given): the inhibition is 65.2% (active).

Regarding `COc1ccc(-c2cn3ccc(C)cc3n2)cc1`, the inhibition is 69.7% (active).

As for `Oc1c(C=Nc2cccc3nsnc23)ccc2ccccc12`, the inhibition is -18.8%.

Turning to `Cc1nc2cc(NC(=O)Nc3cccc(F)c3)ccc2n1C`, the inhibition was 21.4% (active).

Turning to `CCc1ccc2oc(-c3ccc(N)cc3)nc2c1`, the inhibition was 51% (active).

In the case of `COc1ccc(-n2nnnc2-c2nc3ccccc3s2)cc1`, the inhibition is 52.3% (active).

Consider `CCOC(=O)C1=C(c2ccc(OC)cc2)C(=O)c2ccccc2C1=O`, for which the inhibition was -5.23%.

For `Cc1nnc(SCC(=O)N2c3ccccc3C(C)(c3ccc(Cl)cc3)CC2(C)C)s1` (stereo not given), the inhibition was -1.27%.

On to `CCCS(=O)(=O)N1CCCC(C(=O)NCCN2CCCCC2C)C1` (stereo not given), for which the inhibition was -4.93%.

In the case of `CCN(CCCNC(=O)c1ccc2c(c1)NC(=O)CN2C)c1cccc(C)c1`, the inhibition is -5.03%.

For the compound `CCOc1ccc(OCc2ccc(C(=O)N(C)c3ccccc3)o2)cc1`, the inhibition was -13.3%.

Turning to `CCCOc1ccc(C(=O)NCCc2ccccc2)cc1`, the inhibition is 44% (active).

As for `Cc1ccc2nc(-c3ccc(Br)cc3)cn2c1`, the inhibition is 81.5% (active).

Consider `O=C(CN1C(=O)c2ccccc2S1(=O)=O)N1CCc2ccccc21`, for which the inhibition is -9.57%.

As to `COC(=O)c1sc(NC(=O)c2csc3c2CCCC3)nc1C`, the inhibition is -24.8%.

Regarding `Cc1ccsc1C(=O)OCC(=O)c1cc(C)n(CC2CCCO2)c1C` (stereo not given), the inhibition was 85.4% (active).

Consider `CCOC(=O)CNC(=O)c1nn(-c2cccc(OC)c2)c(=O)c2ccccc12`, for which the inhibition is -3.73%.

`Cc1cnc(NC(=O)c2ccccn2)s1`: the inhibition is 15.6% (active).

As to `COc1ccc(Nc2ncnc3ccc(Br)cc23)c(OC)c1`, the inhibition is 55.5% (active).

Consider `Cc1ccc(-n2c(SCC(=O)Nc3ncc(Cl)cc3Cl)nc3ccccc32)cc1`, for which the inhibition is -5.93%.

For `CCOc1c(Br)cc(/C=C2\C(=O)N(CCC#N)N=C2C)cc1OC`, the inhibition was 29.9% (active).

Turning to `COc1ccc(-c2nc(-c3ccccc3)no2)c(OC)c1`, the inhibition is 81.7% (active).

Turning to `Cc1ccc(C(=O)CSc2ccccc2C(=O)O)cc1`, the inhibition is -0.87%.

With `CN(c1ccc2nc3ccccc3c(=O)n2n1)C1CCCCC1`, the inhibition was 87.3% (active).

Regarding `COc1ccc(Cl)cc1NC(=O)Cn1nc(-c2ccc(C)cc2)n(C)c1=S`, the inhibition was -10.3%.

On to `COc1ccc(CNC(=O)/C(C#N)=C/c2cccc(OC)c2OC)cc1`, for which the inhibition was -0.6%.

For `O=C(Nc1nc2ccccc2s1)c1ccc2c(c1)OCO2`, the inhibition was 56% (active).

As to `C/C(=N\NC(=S)NC1CCCCC1)c1ccc(C)o1`, the inhibition is -11.1%.

For `Cn1c(-c2ccco2)nc2cc3ccccc3cc21`, the inhibition was 51.4% (active).

As to `Clc1ccc(-c2cc(-c3ccccn3)on2)c(Cl)c1`, the inhibition is 81.9% (active).

Regarding `O=C(Cn1c[n+](CC(=O)c2ccc([N+](=O)[O-])cc2)cn1)c1ccc([N+](=O)[O-])cc1`, the inhibition is -6.5% and -8.93%.

For `CCCCOCCCNC(=O)c1ccccc1OCC`, the inhibition was -6.47%.

`CCS(=O)(=O)c1cc([N+](=O)[O-])c(Sc2ccccc2N)s1`: the inhibition was 46% (active).

For `CCCCC(=O)Nc1nc(C)c(-c2csc(Nc3ccc(Cl)cc3)n2)s1`, the inhibition is -9.5%.

Take `CCCCNC(=O)Nc1c(C)cc(SC#N)cc1C`: the inhibition was -1.43%.

Regarding `Cc1ccc(C(=O)COC(=O)c2cccc(N3C(=O)c4c(C)nc5ccccc5c4C3=O)c2)cc1C`, the inhibition was -20.1%.

On to `O=[N+]([O-])/C=C/c1ccc2c(ccn2Cc2ccccc2)c1`, for which the inhibition is 5.87%.

Take `O=C(Nc1ccc2c(c1)OCCO2)C1CCCN(c2ncccn2)C1` (stereo not given): the inhibition was 20.5% (active).

Turning to `Cc1nc(NC(=O)c2cccc(Cl)c2)sc1-c1csc(Nc2cccc(Cl)c2)n1`, the inhibition is -10.7%.

As for `Cc1ccc2nc(/C(C#N)=C\c3ccc(OC(=O)c4cccs4)cc3)[nH]c2c1`, the inhibition was -9.37%.

For `c1ccc(-c2ccc3c(c2)NC(C2Nc4cc(-c5ccccc5)ccc4O2)O3)cc1` (stereo not given), the inhibition was -6.37%.

For the compound `Cc1cc(C(=O)COC(=O)C2CC2)c(C)n1-c1ccc(F)cc1`, the inhibition was 88.4% (active).

As for `COc1cc(NS(=O)(=O)c2ccc3ccccc3c2)c2ncccc2c1`, the inhibition was -7.83%.

For the compound `O=C(Nc1ccccc1)c1ccc2c(c1)OCCCO2`, the inhibition was 32.8% (active).

On to `CCOc1ccc(N/C=C/C(=O)c2ccccc2)cc1`, for which the inhibition was 62.8% (active).

Regarding `Cc1ccc(Nc2nc(-c3ccc(O)cc3O)cs2)nc1`, the inhibition is -25.8%.

With `CCc1nc(SCC(=O)Nc2ccccc2OC)n[nH]1`, the inhibition was 0.13%.

On to `O=C(CSC(=S)N1CCOCC1)c1ccccc1`, for which the inhibition was 34.5% (active).

For the compound `Cc1ccc(Nc2nc(-c3sc(NC(=O)c4ccccc4)nc3C)cs2)cc1`, the inhibition was -23.6%.

Regarding `COc1ccc(/C=C/c2noc(-c3ccccc3OC(C)=O)n2)cc1`, the inhibition was -12.5%.

`CC(C)Nc1ccc(-n2nc3ccccc3[n+]2[O-])cc1`: the inhibition was 44% (active).

`Cc1sc2nc(CSCC(=O)Nc3c(Cl)cccc3Cl)[nH]c(=O)c2c1C`: the inhibition is -10.5%.

As to `COC(=O)C1[C@H]2SC(C)(C)C(C(=O)OC)N2C(=O)N1Cc1nc2ccccc2s1` (stereo not given in full), the inhibition is -10.3%.

As to `Cc1nn(CC(=O)Nc2ccc(F)cc2)c(=O)c2ccccc12`, the inhibition is -7.73%.

Regarding `CC(C)(C)OC(=O)c1c(N)n(CCCN2CCCC2=O)c2nc3ccccc3nc12`, the inhibition is -7.33%.

With `c1ccc(-c2noc(-c3cccs3)n2)nc1`, the inhibition was 27.4% (active).

With `Clc1cccc(N=C2NN=C(c3ccc4c(c3)OCCO4)CS2)c1`, the inhibition was 36.7% (active).

For the compound `Cc1nc2ccc(C(=O)O)cc2[nH]1`, the inhibition was 4.87%.

For the compound `CC(OC(=O)c1ccc2noc(-c3ccccc3)c2c1)C(N)=O` (stereo not given), the inhibition is -3.9%.

Turning to `Nc1ccc(-c2nnc(-c3ccccc3)o2)cc1`, the inhibition was -10.8%.

Consider `CCOC(=O)c1nc(C)n(-c2ccc(Cl)cc2Cl)n1`, for which the inhibition is -5.2%.

For the compound `CC(C)c1nc2ccc(C(=O)O)cc2[nH]1`, the inhibition is 31.5% (active).

`N#C/C=C\Oc1ccc(Cl)cc1N`: the inhibition is -7.1%.

As to `CCOC(=O)N1CCN(Cc2nc3c(c(=O)n(C)c(=O)n3C)n2Cc2ccccc2)CC1`, the inhibition was -8.93%.

For `CCOc1ccc(C2NC(=S)NC3=C2CCc2ccccc23)cc1` (stereo not given), the inhibition is 27.2% (active).

Consider `Cc1cccc(C(=O)OC(C)CN2CCN(C)CC2)c1` (stereo not given), for which the inhibition was -7.93%.

In the case of `Cc1cccc(CCNC(=O)Cn2ncc3c([nH]c4ccc(C)cc43)c2=O)c1`, the inhibition is -0.53%.

Take `CN(C)c1ccc(-n2cccc2/C=N/n2cnnc2)cc1`: the inhibition was -11.7%.

These data come from PubChem BioAssay AID1847 (The Scripps Research Institute Molecular Screening Center, 2009).
